Laboratory results as given in the supplement of paper PMC6089552.
Screen size: about 3,200 compounds; about 300 (9.4%) showed activity. The full list was thinned out, with actives kept by preference.

Tested on: A673/TR/shEF
Assay: cell viability (LOESS-normalised, relative to median of negative controls) (log2 ratio); higher = more viable cells (less compound effect), active = hit call of the paper (over 3 MAD below the median)
Details: treatment time: 72 h
Summary of the method: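 Doxycycline, present or absent from 24 h before compounds, was used to induce EWS-FLI1 shRNA knockdown in A673/TR/shEF Ewing sarcoma cells at 1,500 per well in 384-well plates. Cells then received library compounds at two or more concentrations, or DMSO controls, for three days. Viability was measured by CellTiter-Glo luminescence on an Envision reader, and per-plate LOESS correction, division by the negative-control median and log2 transformation followed.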

[1] = 0.25 µM, library screen: screen1, EWS-FLI1 expression: high (no doxycycline)
[2] = 0.25 µM, library screen: screen1, EWS-FLI1 expression: low (doxycycline-induced shRNA knockdown)
[3] = 2.5 µM, library screen: screen1, EWS-FLI1 expression: high (no doxycycline)
[4] = 2.5 µM, library screen: screen1, EWS-FLI1 expression: low (doxycycline-induced shRNA knockdown)
[5] = 0.25 µM, library screen: screen2, EWS-FLI1 expression: high (no doxycycline)
[6] = 0.25 µM, library screen: screen2, EWS-FLI1 expression: low (doxycycline-induced shRNA knockdown)
[7] = 2.5 µM, library screen: screen2, EWS-FLI1 expression: high (no doxycycline)
[8] = 2.5 µM, library screen: screen2, EWS-FLI1 expression: low (doxycycline-induced shRNA knockdown)
[9] = 0.103 µM, library screen: screen3, EWS-FLI1 expression: high (no doxycycline)
[10] = 0.103 µM, library screen: screen3, EWS-FLI1 expression: low (doxycycline-induced shRNA knockdown)
[11] = 0.308 µM, library screen: screen3, EWS-FLI1 expression: high (no doxycycline)
[12] = 0.308 µM, library screen: screen3, EWS-FLI1 expression: low (doxycycline-induced shRNA knockdown)
[13] = 0.926 µM, library screen: screen3, EWS-FLI1 expression: high (no doxycycline)
[14] = 0.926 µM, library screen: screen3, EWS-FLI1 expression: low (doxycycline-induced shRNA knockdown)
[15] = 2.8 µM, library screen: screen3, EWS-FLI1 expression: high (no doxycycline)
[16] = 2.8 µM, library screen: screen3, EWS-FLI1 expression: low (doxycycline-induced shRNA knockdown)
[17] = 8.3 µM, library screen: screen3, EWS-FLI1 expression: high (no doxycycline)
[18] = 8.3 µM, library screen: screen3, EWS-FLI1 expression: low (doxycycline-induced shRNA knockdown)
[19] = 25 µM, library screen: screen3, EWS-FLI1 expression: high (no doxycycline)
[20] = 25 µM, library screen: screen3, EWS-FLI1 expression: low (doxycycline-induced shRNA knockdown)

Measured: cell viability (log2)

COc1cc2c3cc1Oc1c(OC)c(OC)cc4c1C(Cc1ccc(O)c(c1)Oc1ccc(cc1)CC3N(C)CC2)N(C)CC4 (stereo not given)
inactive: [1] 0.135 | [2] 0.0489 | [3] 0.126 | [4] -0.0746

CSCCC(N)C(=O)NC(CC(C)C)C(=O)NC(Cc1ccccc1)C(=O)O (stereo not given)
inactive: [1] 0.145 | [2] -0.00633 | [3] 0.123 | [4] 0.0328

O=c1cc(-c2ccccc2)oc2c(O)c(O)ccc12
inactive: [1] 0.189 | [2] -0.0108 | [3] 0.128 | [4] 0.0489

O=c1cc(N2CCOCC2)oc2c(-c3ccccc3)cccc12
active: [3] -0.134 | 25 µM, library screen: screen1, EWS-FLI1 expression: high (no doxycycline) -0.489 | 25 µM, library screen: screen1, EWS-FLI1 expression: low (doxycycline-induced shRNA knockdown) -0.462
inactive: 0.025 µM, library screen: screen1, EWS-FLI1 expression: high (no doxycycline) 0.213 | 0.025 µM, library screen: screen1, EWS-FLI1 expression: low (doxycycline-induced shRNA knockdown) 0.0453 | [1] 0.204 | [2] 0.0333 | [5] 0.135 | [6] 0.11 | [4] 0.0932 | [7] 0.15 | [8] 0.0123

O=c1cc(-c2cccc3c2Sc2ccccc2S3)oc(N2CCOCC2)c1
inactive: [9] 0.00625 | [10] 0.00883 | [11] -0.0309 | [12] 0.0146 | [13] 0.0133 | [14] 0.00404 | [15] 0.0162 | [16] 0.0289 | [17] -0.0501 | [18] 0.00607 | [19] 0.0363 | [20] -0.0432

CC(C)CCC[C@@H](C)[C@H]1CC[C@H]2[C@@H]3CC[C@@H]4C[C@H](O)CC[C@]4(C)[C@H]3CC[C@]12C
inactive: [1] 0.108 | [2] 0.0181 | [3] 0.105 | [4] 0.0609

CC1CCC2(OC1)OC1CC3C4CCC5C[C@@H](O)CCC5(C)C4=CCC3(C)C1[C@@H]2C (stereo not given in full)
inactive: [1] 0.0912 | [2] 0.0387 | [3] 0.0505 | [4] 0.0779

CCCCCCCCCCCCCCCC(=O)NCC(COP(=O)([O-])OCC[N+](C)(C)C)OC (stereo not given)
inactive: [5] 0.14 | [6] 0.124 | [7] 0.166 | [8] 0.0176

CCC(=O)c1ccc2c(c1)N(CC(C)N(C)C)c1ccccc1S2 (stereo not given)
inactive: [1] 0.0889 | [2] 0.155 | [3] 0.168 | [4] 0.297

Cn1cnc([N+](=O)[O-])c1Sc1ncnc2nc[nH]c12
inactive: 0.025 µM, library screen: screen2, EWS-FLI1 expression: high (no doxycycline) 0.138 | 0.025 µM, library screen: screen2, EWS-FLI1 expression: low (doxycycline-induced shRNA knockdown) 0.0997 | [1] 0.0615 | [2] 0.0765 | [5] 0.159 | [6] 0.0607 | [3] -0.0254 | [4] 0.161 | [7] -0.0273 | [8] 0.0557 | 25 µM, library screen: screen2, EWS-FLI1 expression: low (doxycycline-induced shRNA knockdown) 0.03
active: 25 µM, library screen: screen2, EWS-FLI1 expression: high (no doxycycline) -0.337

COc1cc(OC)c(C2NC(=S)NC(C)=C2C(=O)Nc2cccc(Cl)c2)cc1OC (stereo not given)
inactive: [1] 0.0501 | [2] 0.0639 | [3] 0.0887 | [4] 0.0905

NS(=O)(=O)c1ccc(-c2ccc(/C=C3/SC(=S)N(C4CCCCC4)C3=O)o2)cc1
inactive: [1] 0.109 | [2] 0.0623 | [3] 0.167 | [4] -0.0331

CC(=O)O[C@@]12CO[C@@H]1C[C@H](O)[C@@]1(C)C(=O)[C@H](O)C3=C(C)[C@@H](OC(=O)[C@H](O)[C@@H](NC(=O)OC(C)(C)C)c4ccccc4)C[C@@](O)([C@@H](OC(=O)c4ccccc4)[C@H]21)C3(C)C
active: [9] -2.68 | [10] -0.934 | [11] -2.8 | [12] -1.01 | [13] -2.92 | [14] -1.04 | [15] -2.83 | [16] -1.04 | [17] -2.98 | [18] -1.06 | [19] -2.84 | [20] -1.01

CC(=O)O[C@H]1C(=O)[C@@]2(C)[C@H]([C@H](OC(=O)c3ccccc3)[C@]3(O)C[C@H](OC(=O)[C@H](O)[C@@H](NC(=O)c4ccccc4)c4ccccc4)C(C)=C1C3(C)C)[C@]1(OC(C)=O)CO[C@@H]1C[C@@H]2O
active: [9] -2.57 | [10] -0.853 | [1] -3.63 | [2] -1.46 | [5] -2.49 | [6] -0.868 | [11] -2.24 | [12] -0.787 | [13] -2.68 | [14] -0.947 | [3] -4.22 | [4] -1.51 | [7] -2.93 | [8] -1 | [15] -2.59 | [16] -1.11 | [17] -2.75 | [18] -1.03 | [19] -2.68 | [20] -1.1

[Na+].[Na+].[Na+].[O]=[V]([O-])([O-])[O-]
inactive: [9] 0.0642 | [10] 0.11 | [11] -0.00412 | [12] 0.0414 | [13] 0.0791 | [14] 0.0822 | [15] 0.0816 | [16] 0.153 | [17] 0.102 | [18] 0.022 | [19] 0.0273 | [20] 0.0301

O=C(Nc1ccncc1)c1cc(-c2ccccc2)nc2ccccc12
inactive: [1] 0.0994 | [2] 0.0756 | [3] 0.0606 | [4] -0.00485

COC(=O)C[C@H]1C(C)(C)C(OC)=C2CC3=C4CC(=O)O[C@@H](c5ccoc5)[C@]4(C)CCC3[C@@]1(C)C2=O (stereo not given in full)
inactive: [1] 0.0817 | [2] 0.1 | [3] 0.101 | [4] 0.109

Nc1ncnc2c1nc(Br)n2C1OC2COP(=O)(O)OC2C1O (stereo not given)
inactive: [5] 0.279 | [6] 0.0361 | [7] 0.103 | [8] 0.0822

CC1=C(/C=C/C(C)=C/C=C/C(C)=C/C=C/C=C(C)/C=C/C=C(C)/C=C/[C@@]23O[C@]2(C)C[C@@H](O)CC3(C)C)C(C)(C)C[C@H](O)C1
inactive: [1] 0.0858 | [2] 0.0984 | [3] 0.143 | [4] 0.132

COc1ccc2c(c1)[C@@]1(C)CCC(=O)C[C@@H]1CC2
inactive: [1] 0.0574 | [2] 0.0238 | [3] 0.0895 | [4] 0.0859

CC(C)c1ccc2c(c1)CCC1C(C)(CN)CCCC21C (stereo not given)
inactive: [1] 0.0133 | [2] -0.0819 | [3] 0.122 | [4] 0.00337
